Test results from PubChem BioAssay (Tox21).
Results filed as inconclusive are left out. Where a call stands in place of a potency, no number is given. Unmarked numbers belong to inactive results. Active and inactive are the calls of the source. Calls come from the whole dose curve; as a rule, active = well fitted activation curve with a large enough effect in the repeat runs; inconclusive = weak or mixed curves; inactive = flat fitted curve, though single readings scatter.

Assay: A CellTox Green Cytotoxicity Assay to monitor cytotoxicity in HepG2 cells - 16 hour (AID 1224876); note: nearly all actives have a fitted effect of over 45% in size
Conditions: CellTox Green fluorescence; series mostly up to 76.8 µM
Description: National Center for Advancing Translational Sciences [NCATS]
NIH Chemical Genomics Center [NCGC]
U.S. Environmental Protection Agency [EPA]
National Institutes of Environmental Health Sciences [NIEHS]
National Toxicology Program [NTP]
Cell-based models are critical for drug discovery. Determining the natural cytotoxic effects resulting from test compounds is an essential research activity. A CellTox Green Cytotoxicity Assay to monitor cytotoxicity in real time of continues cell culture during 40 hours of the compound treatment was used to screen Tox21 10K library compounds in HepG2 cells. CellTox Green Cytotoxicity Assay is a nonlytic, homogeneous, biofluorescent method to measure cytotoxicity in cell culture after experimental manipulation. The assay system uses a proprietary asymmetric cyanine dye that is excluded from viable cells but preferentially stains the dead cell's DNA. […] Viable cells produce no appreciable increases in fluorescence. Therefore, the fluorescence signal produced by the binding interaction with dead cell DNA is proportional to cytotoxicity.
The mixture of HepG2 cell suspension and reagents were dispensed at 600cells/6 ul/well in 1536-well tissue culture treated black solid bottom plates using a Multidrop dispenser. After the assay plates were incubated at a 37 C/5% CO2 incubator for 5 hours, 23 nL of compounds dissolved in DMSO, positive and negative controls was transferred to the assay plate by a pintool work station. The plates were incubated at 37 C for 40 hours. The fluorescence intensity were measured at 0h, 8h, 16h, 24h, 32h and 40h time points using ViewLux plate reader during compound treatment.

| SMILES | Potency | cytotoxicity increase |
| --- | --- | --- |
| CCCC(C)C(O)CC (stereo not given) | inactive |  |
| O=C(CCBr)N1CCN(C(=O)CCBr)CC1 | inactive |  |
| O=P(O)(O)C(O)(Cc1cccnc1)P(=O)(O)O | inactive |  |
| COc1cc2nc(N3CCN(C(=O)C4CCCO4)CC3)nc(N)c2cc1OC (stereo not given) | inactive |  |
| CN(C)CCCN(C)C |  | -15.4% [at 6.97 µM] |
| Clc1cc(Cl)c(Cl)c(Cl)c1Cl | inactive |  |
| O=C(O)Cc1ccccc1Oc1ccc(Cl)cc1Cl | inactive |  |
| c1coc(Cn2cccc2)c1 | inactive |  |
| CCCCC(CC)CCC(CC(C)C)OS(=O)(=O)O (stereo not given) | inactive |  |
| CCCCCCCCCCCCCCCC(=O)OC |  | -17.1% [at 15.8 µM] |
| NNC(=O)CCCCC(=O)NN | inactive |  |
| COc1ccccc1N1CCN(CC(O)COc2cc(OC)c(OC)c(OC)c2)CC1 (stereo not given) | inactive |  |
| CCCCN=C(N)N=C(N)N | inactive |  |
| COc1cc(S(N)(=O)=O)cc(C(=O)O)c1OC | inactive |  |
| NC[C@H]1O[C@H](O[C@H]2[C@H](O)[C@@H](O[C@H]3O[C@H](CO)[C@@H](O)[C@H](N)[C@H]3O)[C@H](N)C[C@@H]2N)[C@H](N)[C@@H](O)[C@@H]1O |  | 0.586% [at 15.8 µM] |
| C[C@H]1COc2c(C3(N)CC3)c(F)cc3c(=O)c(C(=O)O)cn1c23 | inactive |  |
| COc1cc(OC)cc(OC)c1 | inactive |  |
| C[n+]1ccccc1/C=N/O | inactive |  |
| CCCCCCCCCCCCCCBr | inactive |  |
| C=CCn1cc[n+](C)c1 | inactive |  |

| SMILES | Potency | cytotoxicity increase |
| --- | --- | --- |
| C[C@]12C=CC(=O)C=C1[C@@H](F)C[C@@H]1[C@@H]2[C@@H](O)C[C@@]2(C)[C@H]1CC[C@]2(O)C(=O)CO | inactive |  |
| CC(O)C(CO)C(C)O (stereo not given) | inactive |  |
| N[C@H]1C(O)O[C@H](CO)[C@@H](O)[C@@H]1O (stereo not given in full) | inactive |  |
| C=COCCCCO | inactive |  |
| COC(=O)C(c1ccccc1Cl)N1CCc2sccc2C1 (stereo not given) | inactive |  |
| NC(=O)CC[C@@H](N)C(=O)O | inactive |  |
| CN(C)CCc1c[nH]c2ccc(CS(=O)(=O)N3CCCC3)cc12 | inactive |  |
| C/C=C(\C)C(=O)OC/C=C(\C)CCC=C(C)C | inactive |  |
| CC(=O)OCC(=O)[C@@]1(O)CC[C@H]2[C@@H]3CCC4=CC(=O)C=C[C@]4(C)[C@H]3[C@@H](O)C[C@@]21C | inactive |  |
| CCCc1ncc(C(=O)O)s1 | inactive |  |
| CCCC[O][Al]([O]CCCC)[O]CCCC | inactive |  |
| CC(=O)Nc1ccc(S(=O)(=O)Nc2cc(C)on2)cc1 | inactive |  |
| CC(C)(C)C(=O)NCCCC(=O)O | inactive |  |
| O=C(O)COc1ccc2ccccc2c1 | inactive |  |
| CCc1ccc(CC)cc1 | inactive |  |
| CC(C)CC(O)Cc1ccccc1 (stereo not given) | inactive |  |
| COC(=O)/C=C(\C)CCC=C(C)C | inactive |  |
| O=Cc1ccc(C(=O)O)cc1 | inactive |  |
| Cc1cccc(N)n1 | inactive |  |
| O=C1Nc2ccccc2C1=O | inactive |  |
